Columns and labels:
Conditions in all cases: concentration: 1 μM, replicates: in singlicate; n = 1
CAMK2D = tested on: CAMK2D
CAMK2G = tested on: CAMK2G
CAMK4 = tested on: CAMK4
CAMKK1 = tested on: CAMKK1
CAMKK2 = tested on: CAMKK2
CASK = tested on: CASK
CDC2L1 = tested on: T1, CDC2L1
T1 construct: gene CDK11B

CDC2L2 = tested on: CDC2L2
CDC2L5 = tested on: T2, CDC2L5
T2 construct: gene CDK13

CDK11 = tested on: T3, CDK11
T3 construct: gene CDK19

CDK2 = tested on: CDK2
CDK3 = tested on: CDK3
CDK4-cyclinD1 = tested on: CDK4-cyclinD1
CDK4-cyclinD3 = tested on: CDK4-cyclinD3
CDK4 = tested on: CDK4
CDK5 = tested on: CDK5
CDK7 = tested on: CDK7
CDK8 = tested on: CDK8
CDK9 = tested on: CDK9
CDKL1 = tested on: CDKL1
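Further: KINOMEscan kinase panel screen.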

Row | Compound | %Inh (CAMK2D) | %Inh (CAMK2G) | %Inh (CAMK4) | %Inh (CAMKK1) | %Inh (CAMKK2) | %Inh (CASK) | %Inh (CDC2L1) | %Inh (CDC2L2) | %Inh (CDC2L5) | %Inh (CDK11) | %Inh (CDK2) | %Inh (CDK3) | %Inh (CDK4-cyclinD1) | %Inh (CDK4-cyclinD3) | %Inh (CDK4) | %Inh (CDK5) | %Inh (CDK7) | %Inh (CDK8) | %Inh (CDK9) | %Inh (CDKL1)
1 | Cc1ccc(C)c(NC(=O)NCCNc2ccnc(Nc3ccc(F)cc3)n2)c1 [GSK1379878] | 18% | 21% | 0% | 0% | 2% | 0% | 0% | 17% | 0% | 6% | 0% | 0% | 0% | 0% | 43% | 0% | 0% | 29% | 0% | 0%
2 | CNc1nccc(-c2c(-c3ccc(F)cc3)ncn2C2CCN(C)CC2)n1 [SB-222903] | 0% | 0% | 7% | 0% | 0% | 11% | 4% | 13% | 0% | 0% | 0% | 0% | 0% | 0% | 0% | 0% | 0% | 46% | 1% | 13%
3 | CC(C)(C)OC(=O)NC1CCCN(c2cc(-c3ccc4c(N)n[nH]c4c3)nc(N)n2)C1 (stereo not shown) [GSK2286096] | 16% | 18% | 0% | 0% | 32% | 2% | 8% | 0% | 0% | 38% | 0% | 0% | 0% | 0% | 0% | 0% | 0% | 0% | 2% | 0%
4 | c1ccc(-c2ccc3c(-c4ccnc(Nc5ccc6c(c5)OCCO6)n4)cnn3n2)cc1 [GW818941] | 0% | 10% | 0% | 0% | 0% | 0% | 0% | 3% | 0% | 9% | 0% | 3% | 0% | 0% | 34% | 0% | 0% | 11% | 0% | 0%
5 | COc1ccc(Nc2nccc(N3CCC(NC(=O)Nc4ccc5c(c4)OCO5)C3)n2)cc1 (stereo not shown) [GSK1379745] | 7% | 20% | 0% | 29% | 9% | 5% | 0% | 0% | 0% | 46% | 73% | 2% | 42% | 0% | 32% | 2% | 0% | 46% | 0% | 1%

Reference: article PMC5540273 (PLoS ONE, 2017)
